# According to article PMC11062922 (Nature Chemical Biology, 2023):
# Read-outs that look alike come from different tables or passages of the source.
# Experiments:
# Design in all cases: species or system human, MV4-11 + K-562 + COLO205 + SK-N-BE2 + OVCAR-8
# ACVR1B = conditions: read-out: apparent Kd; compound concentrations:100 nM and 1000 nM (sheet 'Samples'); n = 1
# GAK = conditions: read-out: apparent Kd; compound concentrations:100 nM and 1000 nM (sheet 'Samples'); n = 1
# NQO2 = conditions: read-out: apparent Kd, n = 1
# PRKD2 = conditions: read-out: apparent Kd; compound concentrations:100 nM and 1000 nM (sheet 'Samples'); n = 1
# PRKD3 = conditions: read-out: apparent Kd; compound concentrations:100 nM and 1000 nM (sheet 'Samples'); n = 1
# RIPK2 = conditions: read-out: apparent Kd; compound concentrations:100 nM and 1000 nM (sheet 'Samples'); n = 1
# TGFBR1 = conditions: read-out: apparent Kd; compound concentrations:100 nM and 1000 nM (sheet 'Samples'); n = 1
# TGFBR2 = conditions: read-out: apparent Kd; compound concentrations:100 nM and 1000 nM (sheet 'Samples'); n = 1
# TNIK = conditions: read-out: apparent Kd; compound concentrations:100 nM and 1000 nM (sheet 'Samples'); n = 1
# ZAK = conditions: read-out: apparent Kd; compound concentrations:100 nM and 1000 nM (sheet 'Samples'); n = 1
# ACVR2B = conditions: read-out: apparent Kd, compound concentrations: 100 nM and 1000 nM (sheet 'Samples'), n = 1
# AURKA = conditions: read-out: apparent Kd; compound concentrations: 100 nM and 1000 nM (sheet 'Samples'), CATDS: 0.17816442953383199; n = 1
# AURKB = conditions: read-out: apparent Kd; compound concentrations: 100 nM and 1000 nM (sheet 'Samples'), CATDS: 0.16275021162643; n = 1
# CDKL5 = conditions: read-out: apparent Kd, compound concentrations: 100 nM and 1000 nM (sheet 'Samples'), n = 1
# FGFR1 = conditions: read-out: apparent Kd; compound concentrations: 100 nM and 1000 nM (sheet 'Samples'), CATDS: 3.3147223570266997E-2; n = 1
# FLT3 = conditions: read-out: apparent Kd; compound concentrations: 100 nM and 1000 nM (sheet 'Samples'), CATDS: 3.2008123306219403E-2; n = 1
# FLT4 = conditions: read-out: apparent Kd; compound concentrations: 100 nM and 1000 nM (sheet 'Samples'), CATDS: 9.9526112559891702E-2; n = 1
# GSK3A = conditions: read-out: apparent Kd, compound concentrations: 100 nM and 1000 nM (sheet 'Samples'), n = 1
# GSK3B = conditions: read-out: apparent Kd, compound concentrations: 100 nM and 1000 nM (sheet 'Samples'), n = 1
# MAP3K1 = conditions: read-out: apparent Kd; compound concentrations: 100 nM and 1000 nM (sheet 'Samples'), CATDS: 3.7364470577418298E-2; n = 1
# MAP3K5 = conditions: read-out: apparent Kd; compound concentrations: 100 nM and 1000 nM (sheet 'Samples'), CATDS: 2.9017198987143701E-2; n = 1
# MAPK10 = conditions: read-out: apparent Kd; compound concentrations: 100 nM and 1000 nM (sheet 'Samples'), CATDS: 3.1635267678624499E-2; n = 1
# MAPK9 = conditions: read-out: apparent Kd; compound concentrations: 100 nM and 1000 nM (sheet 'Samples'), CATDS: 4.3387929743655899E-2; n = 1
# NUAK1 = conditions: read-out: apparent Kd; compound concentrations: 100 nM and 1000 nM (sheet 'Samples'), CATDS: 3.13847647871121E-2; n = 1
# PLK4 = conditions: read-out: apparent Kd; compound concentrations: 100 nM and 1000 nM (sheet 'Samples'), CATDS: 5.2678675037883101E-2; n = 1
# PRKAA2 = conditions: read-out: apparent Kd; compound concentrations: 100 nM and 1000 nM (sheet 'Samples'), CATDS: 3.01302788001056E-2; n = 1
# RET = conditions: read-out: apparent Kd; compound concentrations: 100 nM and 1000 nM (sheet 'Samples'), CATDS: 5.3147422630729399E-2; n = 1
# SLK = conditions: read-out: apparent Kd; compound concentrations: 100 nM and 1000 nM (sheet 'Samples'), CATDS: 2.96585498316322E-2; n = 1
# STK10 = conditions: read-out: apparent Kd; compound concentrations: 100 nM and 1000 nM (sheet 'Samples'), CATDS: 4.4384834768784902E-2; n = 1
# STK16 = conditions: read-out: apparent Kd; compound concentrations: 100 nM and 1000 nM (sheet 'Samples'), CATDS: 3.04344636095151E-2; n = 1
# TEC = conditions: read-out: apparent Kd; compound concentrations: 100 nM and 1000 nM (sheet 'Samples'), CATDS: 3.6245892865131898E-2; n = 1
# TTN = conditions: read-out: apparent Kd; compound concentrations: 100 nM and 1000 nM (sheet 'Samples'), CATDS: 3.6738161320686101E-2; n = 1
# PI4KB = conditions: read-out: apparent Kd; compound concentrations: 100 nM and 1000 nM (sheet 'Samples'), CATDS: 0.57979233132980301; n = 1
# ACVR1 = conditions: read-out: apparent Kd; compound concentrations: 100 nM and 1000 nM (sheet 'Samples'), CATDS: 0.17536774799610499; n = 1
# BCR = conditions: read-out: apparent Kd; compound concentrations: 100 nM and 1000 nM (sheet 'Samples'), CATDS: 0.114797180795753; n = 1
# CSNK2A1;CSNK2A3 = conditions: read-out: apparent Kd; compound concentrations: 100 nM and 1000 nM (sheet 'Samples'), CATDS: 0.137145274912611; n = 1
# CSNK2A2 = conditions: read-out: apparent Kd; compound concentrations: 100 nM and 1000 nM (sheet 'Samples'), CATDS: 0.22568308322630501; n = 1
structure (smiles),measurement,setting,value
c1ccc(-c2n[nH]cc2-c2ccnc(-c3ccc(OCCN4CCOCC4)cc3)c2)nc1 [GW695874X],potency estimated from few doses,ACVR1B,51.4 nM
same,potency estimated from few doses,GAK,432 nM
same,potency estimated from few doses,NQO2; compound concentrations:100 nM and 1000 nM (sheet 'Samples'),256 nM
same,potency estimated from few doses,PRKD2,648 nM
same,potency estimated from few doses,PRKD3,1460 nM
same,potency estimated from few doses,RIPK2,774 nM
same,potency estimated from few doses,TGFBR1,27.7 nM
same,potency estimated from few doses,TGFBR2,758 nM
same,potency estimated from few doses,TNIK,1170 nM
same,potency estimated from few doses,ZAK,2090 nM
Cc1[nH]nc2c1N=C(c1ccccc1F)c1cc(C(N)=O)ccc1N2 [RO0282586-000],potency estimated from few doses,ACVR2B; CATDS: 3.5760557024692601E-2,1000 nM
same,potency estimated from few doses,AURKA,30 nM
same,potency estimated from few doses,AURKB,34.5 nM
same,potency estimated from few doses,CDKL5; CATDS: 3.9289785265400001E-2,749 nM
same,potency estimated from few doses,FGFR1,1300 nM
same,potency estimated from few doses,FLT3,1480 nM
same,potency estimated from few doses,FLT4,82.8 nM
same,potency estimated from few doses,GSK3A; CATDS: 0.17602991696345399,30.5 nM
same,potency estimated from few doses,GSK3B; CATDS: 0.14122707507865501,43.6 nM
same,potency estimated from few doses,MAP3K1,873 nM
same,potency estimated from few doses,MAP3K5,2230 nM
same,potency estimated from few doses,MAPK10,1550 nM
same,potency estimated from few doses,MAPK9,564 nM
same,potency estimated from few doses,"NQO2; compound concentrations: 100 nM and 1000 nM (sheet 'Samples'), CATDS: 5.8964681911963503E-2",259 nM
same,potency estimated from few doses,NUAK1,1600 nM
same,potency estimated from few doses,PLK4,340 nM
same,potency estimated from few doses,PRKAA2,1890 nM
same,potency estimated from few doses,RET,333 nM
same,potency estimated from few doses,SLK,2020 nM
same,potency estimated from few doses,STK10,530 nM
same,potency estimated from few doses,STK16,1810 nM
same,potency estimated from few doses,TEC,960 nM
same,potency estimated from few doses,TTN,920 nM
CNc1ncnc2[nH]ncc12 [SKF-18355],potency estimated from few doses,ACVR2B; CATDS: 0.43951319986121201,1910 nM
same,potency estimated from few doses,PI4KB,1080 nM
COc1cccc(-n2ncc3c(N/N=C/c4ccc(S(C)(=O)=O)cc4)ncnc32)c1 [GW811168X],potency estimated from few doses,ACVR1,555 nM
same,potency estimated from few doses,BCR,1420 nM
same,potency estimated from few doses,CDKL5; CATDS: 0.10101184649506401,2130 nM
same,potency estimated from few doses,CSNK2A1;CSNK2A3,907 nM
same,potency estimated from few doses,CSNK2A2,365 nM
same,potency estimated from few doses,GSK3A; CATDS: 0.157775642803201,677 nM
same,potency estimated from few doses,GSK3B; CATDS: 0.15091586406642499,740 nM
